# Measurements published in PubChem BioAssay.
# Activity calls are given as the source filed them.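 The calls were made as follows, unless noted: active = inhibition of the reporter signal at or above 50%; inactive = inhibition below 50%.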
# Experiments:
# [1] = inhibitors of TNFa-induced NFkB p65 translocation, primary screen, imaging, HUVEC, MLSMR starter and 10KST1 sets (AID 438;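 active = inhibition above 20% together with a positive visual image hit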;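 also: compound added about 3h40 before a 20 min TNFalpha stimulation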;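 as to inhibition: signal is the nuclear over cytoplasmic p65 intensity ratio per well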); settings: HUVEC TNFa-induced p65 nuclear translocation; cell count: measured here: nuclei count (cytotoxicity indicator), at 2.08 µM; inhibition: at 2 µM, stronger effect = higher value, 0% TNFa-plus-vehicle, 100% no-TNFa wells
# [2] = inhibitors of mutant huntingtin aggregation, primary screen, imaging, exon1htt(103Q)mCFP cells, high-content imaging (AID 483;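 active = visual image review flags a hit and inhibition of aggregation exceeds 20%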;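 also: compound exposure lasted 3 days before fixation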;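 as to nuclei count: percent of the per-plate median nuclei count of sample wells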); settings: exon1htt(103Q)mCFP cell line, aggregate imaging, at 2 µM; inhibition of aggregation: stronger effect = higher value; nuclei count: measured here: cell count, toxicity
# [3] = inhibitors of E-selectin induction by TNFa, primary screen, imaging, HUVEC, immunofluorescence, MLSMR starter and 10KST1 sets (AID 487;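 active = visually confirmed hit in the image check and inhibition above 20%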;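 as to inhibition: signal is fraction of cell area covered by stained E-selectin grains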;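 as to nuclei count: 100% = median nuclei count of all wells on the same plate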); settings: HUVEC TNFalpha-induced E-selectin immunofluorescence imaging, at 2 µM; inhibition: stronger effect = higher value; nuclei count: measured here: cell number, toxicity
# [4] = target: Voltage-gated potassium channel subunit beta-2 (Rattus norvegicus) (UniProt P62483); test: KvBeta enzyme negative modulators, primary screen, biochemical, NADPH fluorescence (AID 622;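 active = fluorescence slope higher than the sample average by over 3 SD, cut at about -0.22 in these data, passing the limit was not always enough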;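 also: slope of raw intensity against log time taken from 70 to 1610 s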); settings: recombinant KvBeta, 4-cyanobenzaldehyde reduction, at 10 µM, stronger effect = higher value
# [5] = target: Voltage-gated potassium channel subunit beta-2 (Rattus norvegicus) (UniProt P62483); test: KvBeta positive modulators, primary screen, biochemical, NADPH fluorescence (AID 623;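 active = NADPH fluorescence slope more negative than the mean of all samples by about 3 SD, 99.7% confidence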;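 also: fluorescence intensity change per second fitted from 20 to 320 s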); settings: Recombinant KvBeta, NADPH fluorescence decrease slope, 10 min; at 10 µM; stronger effect = lower value
# [6] = target: Alpha-2C adrenergic receptor (Homo sapiens) (UniProt P18825); test: modulators of alpha2C/GIRK thallium flux, primary screen, cell-based, HEK293 alpha2C/GIRK1/2 (AID 624;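 active = fluorescence slope after compound addition differing from the mean of all screened samples at 99.7% confidence, in either direction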;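 also: slope of fluorescence ratio to pre-addition baseline per second over 15 to 24 s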); settings: thallium flux BTC fluorescence, at 10 µM, actives lie on both sides
# [7] = inhibitors of Sendai virus-induced IRF3 signaling, primary screen, TLR/RLR signaling modifier project, cell-based, Sendai virus stimulus, luciferase, 10K MLSCN set (AID 602276;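 active = inhibition at or above 50% at 10 µM; inactive = inhibition below 50%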;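 also: firefly luciferase from ISG56 promoter only with Renilla not read in this screen; 0% = Sendai virus plus DMSO and 100% = medium plus DMSO without virus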); settings: HEK293 RL24 IRF3 luciferase reporter, at 10 µM, stronger effect = higher value
# [8] = inhibitors of poly I:C-induced TLR3 signaling, primary screen, cell-based, poly I:C stimulus, luciferase, 10K MLSCN set (AID 602277); settings: HEK293-TLR3 RL24 IRF3 luciferase reporter, at 10 µM, stronger effect = higher value
# Chain of Voltage-gated potassium channel subunit beta-2 (Rattus norvegicus) (P62483 whole entry, looked up): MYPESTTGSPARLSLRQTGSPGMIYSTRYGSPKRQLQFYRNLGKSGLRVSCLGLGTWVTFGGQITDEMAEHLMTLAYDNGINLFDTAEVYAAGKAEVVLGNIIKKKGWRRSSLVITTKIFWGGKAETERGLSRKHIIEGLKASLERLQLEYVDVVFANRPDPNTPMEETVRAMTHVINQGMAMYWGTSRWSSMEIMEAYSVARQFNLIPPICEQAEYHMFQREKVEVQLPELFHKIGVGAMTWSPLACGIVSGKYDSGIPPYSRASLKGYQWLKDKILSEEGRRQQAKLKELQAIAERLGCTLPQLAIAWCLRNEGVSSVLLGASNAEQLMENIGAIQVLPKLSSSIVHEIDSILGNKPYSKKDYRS
# Chain of Alpha-2C adrenergic receptor (Homo sapiens) (P18825 whole entry, looked up): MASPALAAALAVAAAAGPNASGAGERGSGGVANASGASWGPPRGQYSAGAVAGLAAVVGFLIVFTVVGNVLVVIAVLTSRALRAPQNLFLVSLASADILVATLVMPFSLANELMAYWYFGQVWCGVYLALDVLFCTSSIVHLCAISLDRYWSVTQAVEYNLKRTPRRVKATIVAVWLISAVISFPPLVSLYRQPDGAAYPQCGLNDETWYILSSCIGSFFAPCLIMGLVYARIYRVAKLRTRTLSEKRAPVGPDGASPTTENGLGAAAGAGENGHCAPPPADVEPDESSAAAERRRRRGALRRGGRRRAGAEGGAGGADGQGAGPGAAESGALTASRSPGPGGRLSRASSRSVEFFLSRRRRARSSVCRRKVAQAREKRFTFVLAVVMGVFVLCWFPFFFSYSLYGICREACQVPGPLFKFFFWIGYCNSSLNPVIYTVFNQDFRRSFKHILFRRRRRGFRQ
SMILES,cell count [1],inhibition [1],inhibition of aggregation [2],nuclei count [2] [%],inhibition [3],nuclei count [3] [%],fluorescence slope [4],NADPH fluorescence slope [5],slope [6],inhibition [7],inhibition [8]
O=C(COc1ccccc1)N1CCN(C(=O)c2cccc(F)c2)CC1,725,1% (inactive),-0.2% (inactive),111,7.6% (inactive),97.2,-0.447 (inactive),-3.8e-05 (inactive),0.00634 (inactive),8.19% (inactive),29.6% (inactive)
COc1ccccc1OCC(=O)N1CCN(c2ccccc2OC)CC1,471,3% (inactive),5.3% (inactive),108,35.1% (inactive),107,-0.6 (inactive),-1.5e-05 (inactive),0.00684 (inactive),-19.3% (inactive),-1.87% (inactive)
CC(C)(C)C(=O)Cn1c[n+](N)cn1,545,-9.5% (inactive),-3.6% (inactive),118,18.1% (inactive),105,-0.62 (inactive),-3.8e-05 (inactive),0.00385 (inactive),18.9% (inactive),26.2% (inactive)
CCOc1ccc(C2CC(=O)NC3=C2C(=O)CCC3)cc1Cl (stereo not drawn),481,10% (inactive),5.5% (inactive),106,-1.1% (inactive),110,-0.407 (inactive),-3.2e-05 (inactive),0.00268 (inactive),5.45% (inactive),13.2% (inactive)
CC1CCC(NC(=O)C2(C)CCC(=O)N2Cc2cccnc2)CC1 (stereo not drawn),890,-5.2% (inactive),18.3% (inactive),70.4,-7.7% (inactive),101,-0.598 (inactive),-1.4e-05 (inactive),0.00748 (inactive),1.39% (inactive),32.6% (inactive)
CC(C)CNS(=O)(=O)c1ccc(OCC(=O)Nc2ccc3c(c2)OCO3)c(Cl)c1,463,-12.1% (inactive),-1.9% (inactive),81.6,-0.6% (inactive),85.5,-0.377 (inactive),-2e-05 (inactive),0.00353 (inactive),6.42% (inactive),19.3% (inactive)
COc1ccc(Nc2ncc3c(n2)CC(c2ccc(OC)cc2)CC3=O)cc1 (stereo not drawn),649,6.3% (inactive),-7.5% (inactive),101,-5.5% (inactive),97,-0.298 (inactive),-3.8e-05 (inactive),0.0047 (inactive),5.21% (inactive),-19.5% (inactive)
COCCCn1c(SCC(=O)Nc2cccc(C)n2)nnc1-c1ccco1,601,-10.2% (inactive),21.7% (inactive),85.3,73.4% (inactive),64.2,-0.612 (inactive),-2.9e-05 (inactive),0.00331 (inactive),18.6% (inactive),16.6% (inactive)
CCOC(=O)c1ccc(NC(=O)CSCc2ccco2)cc1,680,-1.5% (inactive),-9.1% (inactive),108,-4.5% (inactive),97.2,-0.471 (inactive),-2.1e-06 (inactive),0.0058 (inactive),1.64% (inactive),-14.9% (inactive)
CC(C)=CCCC(C)CN(C)CCc1ccccn1 (stereo not drawn),281,-2.1% (inactive),27.8% (inactive),92.8,-75.4% (inactive),108,-0.448 (inactive),-0.000147 (inactive),0.00676 (inactive),-1.84% (inactive),20.8% (inactive)
CCOC(=O)c1cc(CC)sc1NC(=O)CCC(=O)O,415,-3.2% (inactive),3% (inactive),99.8,-75.3% (inactive),109,-0.433 (inactive),-4.9e-06 (inactive),0.00617 (inactive),22% (inactive),26.5% (inactive)
c1ccc(Cn2nnnc2CN2CCN(c3ncccn3)CC2)cc1,717,-8.1% (inactive),-12.8% (inactive),114,-11.1% (inactive),130,-0.585 (inactive),-4.5e-05 (inactive),0.0043 (inactive),11.4% (inactive),20.1% (inactive)
CCCOc1cccc(C(=O)N(Cc2ccco2)C2CCS(=O)(=O)C2)c1 (stereo not drawn),378,1.7% (inactive),-7.9% (inactive),100,-94.2% (inactive),112,-0.442 (inactive),-3.3e-05 (inactive),0.00536 (inactive),2.23% (inactive),-2.97% (inactive)
COc1ccc(C2CC(c3cccs3)n3nc(N)nc3N2)cc1 (stereo not drawn),619,-6.3% (inactive),7.8% (inactive),122,-38.1% (inactive),118,-0.533 (inactive),-1.5e-05 (inactive),0.00849 (inactive),-3.14% (inactive),-18.2% (inactive)
CC(C)CC1NC2(C(=O)N(C)c3ccccc32)C2C(=O)N(C(C)C)C(=O)C12 (stereo not drawn),798,-5.5% (inactive),-49.8% (inactive),72.1,13.8% (inactive),103,-0.482 (inactive),9.4e-06 (inactive),0.00636 (inactive),-1.45% (inactive),-17% (inactive)
CCCC(=O)Nc1nnc(CC(=O)OCC)s1,799,-7.3% (inactive),11% (inactive),95.6,-35.4% (inactive),113,-0.614 (inactive),1.3e-05 (inactive),0.00516 (inactive),-5.88% (inactive),15.8% (inactive)
COc1cccc(CNC(=O)Cn2c(=O)oc3ccccc32)c1OC,603,-4% (inactive),2.6% (inactive),59.7,-16.3% (inactive),88.3,-0.53 (inactive),-3.1e-05 (inactive),0.00743 (inactive),11.8% (inactive),31% (inactive)
COc1cc(OC)cc(-c2nc(N)n[nH]2)c1,455,3.7% (inactive),0% (inactive),105,-33% (inactive),104,-0.411 (inactive),-5.5e-05 (inactive),0.00517 (inactive),10.7% (inactive),12% (inactive)
CN(C#N)c1nc(N2CCOCC2)nc(N2CCOCC2)n1,424,-3.8% (inactive),-5.5% (inactive),104,-192% (inactive),105,-0.612 (inactive),6.7e-06 (inactive),0.00573 (inactive),16.7% (inactive),20% (inactive)
CC(C)COC(=O)NCC12C=CC(O1)C1C(=O)N(c3ccc(Cl)cc3)C(=O)C12 (stereo not drawn),280,-0.5% (inactive),-14.3% (inactive),104,5.7% (inactive),119,-0.447 (inactive),-0.000376 (inactive),0.005 (inactive),-5.72% (inactive),0.93% (inactive)
O=C(c1cccc(F)c1)N1CCc2ccccc21,490,3.5% (inactive),-1.6% (inactive),107,-9.7% (inactive),114,-0.478 (inactive),-1.8e-05 (inactive),0.0055 (inactive),0.0423% (inactive),27.3% (inactive)
Cc1ccc(-c2nn(-c3ccccc3)cc2CN(Cc2ccccc2)C(=O)CCC(=O)O)o1,329,7.1% (inactive),-24.5% (inactive),107,-66.8% (inactive),120,-0.429 (inactive),-2.6e-05 (inactive),0.00807 (inactive),12.8% (inactive),19.6% (inactive)
COc1cccc(NC(=O)C2C3C=CC4(O3)C2C(=O)N(C(C)C)C4C(=O)NC2CCCCC2C)c1 (stereo not drawn),424,2.6% (inactive),-8.5% (inactive),110,-98.5% (inactive),114,-0.525 (inactive),3.5e-06 (inactive),0.00614 (inactive),2.64% (inactive),7.71% (inactive)
O=C(Nc1ccc(S(=O)(=O)Nc2ccc(Cl)cc2)cc1)C1CCCO1 (stereo not drawn),629,-6.5% (inactive),3.9% (inactive),104,7.3% (inactive),101,-0.415 (inactive),-4.8e-05 (inactive),0.0052 (inactive),14.5% (inactive),-12.8% (inactive)
Cn1c(=O)c2c(ncn2CC(=O)OCC(=O)NC2CCCc3ccccc32)n(C)c1=O (stereo not drawn),392,2.7% (inactive),23.7% (inactive),64.6,-85.1% (inactive),112,-0.616 (inactive),2.2e-06 (inactive),0.00842 (inactive),2.45% (inactive),22.5% (inactive)
CCOC(=O)C1=C(O)CCn2c1nc1ccccc12,376,2% (inactive),14.2% (inactive),56.5,-214% (inactive),98.6,-0.504 (inactive),-0.000164 (inactive),0.005 (inactive),9.43% (inactive),-0.0537% (inactive)
CC1CCN(C(=O)CSc2nnc(-c3ccc(S(=O)(=O)N4CCOCC4)cc3)n2C)CC1,446,3.5% (inactive),-5.5% (inactive),97.2,-169% (inactive),114,-0.612 (inactive),-4.4e-05 (inactive),0.00393 (inactive),3.11% (inactive),0.175% (inactive)
COC(=O)c1c(NC(=O)CSc2nnc(-c3cccnc3)n2Cc2ccco2)sc(C)c1C,505,-5.5% (inactive),24% (inactive),101,29.5% (inactive),104,-0.579 (inactive),-2.7e-05 (inactive),0.00567 (inactive),4.42% (inactive),16.1% (inactive)
